Several values for one entry are separate records, joined by “and”; a condition that tells them apart may be missing. Equal entries are not always repeated. Structures can show the parent of a compound that is named as a salt.

A word on the cell viability: it is a read-out of living cells in per cent, often relative to untreated cells.

The test system of one assay is K562. As to the kind of experiment: cell viability relative to vehicle control; higher = less cytotoxic. As to conditions: 10 µM; SRSF2 genotype: SRSF2 P95H/wt. The method in brief:
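After removal of identity-inconsistent compounds, the Selleck bioactive, kinase and epigenetic probe libraries were screened on CRISPR-edited mutant clones and isogenic wild-type clones of four leukaemia lines. Plates were 384-well, each well holding 2000 cells in 50 µL medium and receiving a single 10 µM acoustically dispensed dose. CellTiter-Glo luminescence was read 48 h later, after the supernatant was taken off. Genedata Screener was used to express viability as percent of the on-plate vehicle control.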
Regarding `Nc1[nH]c(=O)ncc1Br` [5-Bromocytosine], the cell viability was 102% and 99.4%. Same read-out and setting: in the case of `CC[C@H](C)C(=O)O[C@H]1C[C@@H](C)C=C2C=C[C@H](C)[C@H](CC[C@@H]3C[C@@H](O)CC(=O)O3)[C@H]21` [Lovastatin (Mevacor)] it was 86.3% and 96.8%; in that of `CO/N=C(\C(=O)N[C@@H]1C(=O)N2C(C(=O)[O-])=C(C[N+]3(C)CCCC3)CS[C@H]12)c1csc(N)n1` [Cefepime Dihydrochloride Monohydrate], 101% and 102%. Same read-out and setting: in the case of `CC(=O)OC(C)C(C)C(=O)OCC12C3CC(C)(C)[C@H](O[C@@H]1C[C@]1(C)C3=CCC3C4(C)CCC(O[C@@H]5O[C@H](C(=O)O)[C@@H](O[C@H]6O[C@H](CO)[C@@H](O)[C@H](O)[C@H]6O)[C@H](O)[C@H]5O[C@@H]5OC[C@@H](O)[C@H](O)[C@H]5O)[C@](C)(CO)C4CCC31C)C2O` (stereo partly drawn) [Sodium Aescinate] it was 90.7% and 98.9%; in that of `C[C@H]1C[C@H]2[C@@H]3C[C@H](F)C4=CC(=O)C=C[C@]4(C)[C@@]3(F)[C@@H](O)C[C@]2(C)[C@@]1(O)C(=O)CO` [Diflorasone], 101% and 99.2%; in that of `Oc1ccc(CC2NCCc3cc(O)c(O)cc32)cc1` (stereo not drawn) [Higenamine hydrochloride], 92.4% and 103%. On the same count and under the same terms, then `CC(C)(C)[N+]([O-])=Cc1ccc(S(=O)(=O)O)cc1S(=O)(=O)O` [NXY-059 (Disufenton sodium)], with 111% and 102%; and `CN1CCC(=C2c3ccccc3CCc3sccc32)CC1` [Pizotifen malate], with 89.7% and 97%.

Still in this assay, the particulars now being: 10 µM; SRSF2 genotype: SRSF2 wt/wt.
Consider `NC(=O)[C@@H](CCC(F)(F)F)N(Cc1ccc(-c2ncon2)cc1F)S(=O)(=O)c1ccc(Cl)cc1`, for which the cell viability is 93.9%.

Consider `COc1c/c(=C2\C=c3ccccc3=N2)[nH]/c1=C\c1[nH]c(C)cc1C` [Obatoclax mesylate (GX15-070)], for which the cell viability worked out at 9.27%. Still for that read-out and setting: then `O=C(O)CC(C(=O)O)n1c(O)c(C2=c3cc(Br)ccc3=NC2=O)sc1=S` (stereo not drawn), with 99.6%; and `COc1cc(NS(=O)(=O)c2ccc(N)cc2)nc(OC)n1` [Sulphadimethoxine], with 95.9%; and `NC(=O)[C@@H]1CCCN1C(=O)[C@H](Cc1c[nH]cn1)NC(=O)[C@@H]1CCC(=O)N1` [Protirelin], with 104%. With `COC(=O)c1cc(OC)c(O)c(OC)c1` [Methyl syringate], the cell viability is 91.2%.

In the case of `N=c1ccn2c(n1)O[C@H]1[C@H](O)[C@@H](CO)O[C@H]12` [Cyclocytidine HCl], the cell viability was found to be 101%. Still for that read-out and setting: in the case of `O=P(O)(O)C(O)(Cc1cccnc1)P(=O)(O)O` [Risedronate sodium] it was 91.4%; in that of `CN(C)CCOc1ccc(-c2nc(-c3ccncc3)c(-c3ccc4c(c3)CC/C4=N\O)[nH]2)cc1`, 0.83%. In the case of `COC(=O)C1=C(C)NC(C)=C(C(=O)OCCN2CCN(C(c3ccccc3)c3ccccc3)CC2)C1c1cccc([N+](=O)[O-])c1` (stereo not drawn) [Manidipine (Manyper)], the cell viability worked out at 53.3%.

Consider `COC1CCN(C(=O)c2cc(Cc3n[nH]c(=O)c4ccccc34)ccc2F)CC1`, for which the cell viability amounted to 86%. The same measure, in the same setting: in the case of `C=C1C[C@@]23CC[C@H]4[C@@](C)(CCC[C@@]4(C)C(=O)O[C@@H]4O[C@H](CO)[C@@H](O)[C@H](O)[C@H]4O)[C@@H]2CC[C@]1(O[C@@H]1O[C@H](CO)[C@@H](O)[C@H](O)[C@H]1O[C@@H]1O[C@H](CO)[C@@H](O)[C@H](O)[C@H]1O)C3` [Stevioside] it was 113%; in that of `Cc1cc(=O)oc2ccc(O)cc12` [6-Hydroxy-4-methylcoumarin], 107%. On the same count and under the same terms, then `COC1C(O)C(O)C(O)C(O)C1O` (stereo not drawn) [Sequoyitol], with 110%; and `CC1(C)O[C@@H]2C[C@H]3[C@@H]4CCC5=CC(=O)C=C[C@]5(C)[C@@]4(F)[C@@H](O)C[C@]3(C)[C@]2(C(=O)CO)O1` [Triamcinolone Acetonide], with 102%. On the same count and under the same terms, then `COc1ccc(C(C)=O)c(O)c1` [Paeonol (Peonol)], with 99.5%. On to `COc1cccc(/C=N/N(C(=O)C(F)(F)F)c2ccc(C)cc2C)c1`, for which the cell viability is 99.8%. On the same count and under the same terms, then `C=C1C(=O)[C@]23[C@H](O)[C@H]1CC[C@H]2[C@@]12CO[C@]3(O)[C@@H](O)[C@@H]1C(C)(C)CC[C@@H]2O` [Oridonin (Isodonol)], with 24.2%; and `CN(CCOc1ccc(CC2SC(=O)NC2=O)cc1)c1ccccn1` (stereo not drawn) [Rosiglitazone maleate], with 96%; and `CC(C)C[C@@H]1NC(=O)[C@@H](C(C)C)NC(=O)[C@@H]2CCCN2C(=O)[C@@H](CC(=O)O)NC(=O)[C@@H](Cc2c[nH]c3ccccc23)NC1=O`, with 97%.

As to `Cc1cc(Nc2ncc3c(n2)N(C)C(=O)N(c2cc(NC(=O)c4cccc(C(F)(F)F)c4)ccc2C)C3)n(C)n1` [Pluripotin (SC1)], the cell viability turned out to be 30.4%. Regarding `C[C@]12C=CC(=O)C=C1CC[C@H]1[C@@H]3C[C@@H](O)[C@](O)(C(=O)CO)[C@@]3(C)C[C@H](O)[C@@]12F` [Triamcinolone (Aristocort)], the cell viability came to 106%. The same measure, in the same setting: in the case of `O=C(O)CCC(=O)O` [Succinic acid] it was 88%; in that of `CCOP(=O)(OCC)C(=Cc1cc(C(C)(C)C)c(O)c(C(C)(C)C)c1)P(=O)(OCC)OCC`, 84.6%. Still for that read-out and setting: then `O=C(/C=C/C=C/c1ccc2c(c1)OCO2)N1CCCCC1` [Piperine (1-Piperoylpiperidine)], with 89.7%; and `Cc1cc(=O)n(-c2ccccc2)n1C` [Antipyrine], with 82.7%; and `CC(=O)OC(CC(C)C1=C2CC(O)C3C4(C)CCC(=O)C(C)(C)C4CCC3(C)C2(C)CC1)C1OC1(C)C` (stereo not drawn) [Alisol B Acetate], with 87.8%. For the compound `CC(=O)Nc1ccccc1` [Acetanilide (Antifebrin)], the cell viability came to 101%. Consider `CCS(=O)(=O)N1CC(CC#N)(n2cc(-c3ncnc4[nH]ccc34)cn2)C1`, for which the cell viability worked out at 108%. The same measure, in the same setting: in the case of `O=C(O)[C@H]1O[C@@H](Oc2cc3oc(-c4ccc(O)cc4)cc(=O)c3c(O)c2O)[C@H](O)[C@@H](O)[C@@H]1O` [Scutellarin] it was 96%. On the same count and under the same terms, in the case of `Cc1cc(S(=O)(=O)O)c2c(C)ccc(C(C)C)cc1-2` [Sodium gualenate] it was 103%; in that of `O=C(Nc1ccc(OC(F)(F)Cl)cc1)c1cnc(N2CC[C@@H](O)C2)c(-c2cc[nH]n2)c1` [Asciminib (ABL001)], 17.1%. Same read-out and setting: then `Nc1[nH]c(=O)ncc1Br` [5-Bromocytosine], with 105%; and `CC[C@H](C)C(=O)O[C@H]1C[C@@H](C)C=C2C=C[C@H](C)[C@H](CC[C@@H]3C[C@@H](O)CC(=O)O3)[C@H]21` [Lovastatin (Mevacor)], with 68.8%. As for `CO/N=C(\C(=O)N[C@@H]1C(=O)N2C(C(=O)[O-])=C(C[N+]3(C)CCCC3)CS[C@H]12)c1csc(N)n1` [Cefepime Dihydrochloride Monohydrate], the cell viability is 106%. Still for that read-out and setting: then `CC(=O)OC(C)C(C)C(=O)OCC12C3CC(C)(C)[C@H](O[C@@H]1C[C@]1(C)C3=CCC3C4(C)CCC(O[C@@H]5O[C@H](C(=O)O)[C@@H](O[C@H]6O[C@H](CO)[C@@H](O)[C@H](O)[C@H]6O)[C@H](O)[C@H]5O[C@@H]5OC[C@@H](O)[C@H](O)[C@H]5O)[C@](C)(CO)C4CCC31C)C2O` (stereo partly drawn) [Sodium Aescinate], with 93.9%; and `C[C@H]1C[C@H]2[C@@H]3C[C@H](F)C4=CC(=O)C=C[C@]4(C)[C@@]3(F)[C@@H](O)C[C@]2(C)[C@@]1(O)C(=O)CO` [Diflorasone], with 105%. For the compound `Oc1ccc(CC2NCCc3cc(O)c(O)cc32)cc1` (stereo not drawn) [Higenamine hydrochloride], the cell viability is 98%. Turning to `CC(C)(C)[N+]([O-])=Cc1ccc(S(=O)(=O)O)cc1S(=O)(=O)O` [NXY-059 (Disufenton sodium)], the cell viability is 109%. The same measure, in the same setting: then `CN1CCC(=C2c3ccccc3CCc3sccc32)CC1` [Pizotifen malate], with 95.2%.

For the origin of these results see the supplement of paper PMC10981050.
